Measurements: PubChem BioAssay (NCATS)
Results filed as inconclusive are left out. Activity calls are given as the source filed them. Unless noted, the call rests on the fitted dose curve; in most records, active means well fitted curve in the direction sought with a large enough effect; inconclusive means small, poorly fitted or top-dose-only effect, or another doubt; inactive means no such curve, though single readings can be large; an effect the other way counts as inactive or inconclusive.

Key:
[1] = biological target: Lysosomal acid glucosylceramidase (Homo sapiens) (UniProt P04062); assay: Glucocerebrosidase-p2 (AID 348; in the data active means potency below about 10 µM; further: potency means the concentration at half of the fitted maximal effect); conditions: purified GBA, blue fluorogenic substrate, 40 min
Sequence of Lysosomal acid glucosylceramidase (Homo sapiens) (P04062 whole entry, looked up): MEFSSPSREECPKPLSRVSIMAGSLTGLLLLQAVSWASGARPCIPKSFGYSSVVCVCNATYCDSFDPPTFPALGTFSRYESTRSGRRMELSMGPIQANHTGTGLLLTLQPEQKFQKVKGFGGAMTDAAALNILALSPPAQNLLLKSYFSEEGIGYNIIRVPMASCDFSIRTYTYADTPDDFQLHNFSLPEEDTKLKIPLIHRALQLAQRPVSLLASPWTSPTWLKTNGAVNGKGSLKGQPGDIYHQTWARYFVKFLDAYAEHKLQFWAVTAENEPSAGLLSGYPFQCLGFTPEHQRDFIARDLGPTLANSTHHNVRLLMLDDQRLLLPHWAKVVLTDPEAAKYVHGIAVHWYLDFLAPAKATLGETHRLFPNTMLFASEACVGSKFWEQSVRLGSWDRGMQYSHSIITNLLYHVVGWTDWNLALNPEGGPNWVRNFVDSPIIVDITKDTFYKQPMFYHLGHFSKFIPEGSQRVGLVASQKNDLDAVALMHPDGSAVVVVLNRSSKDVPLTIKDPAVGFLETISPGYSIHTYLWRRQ
Outline: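 Normal human glucocerebrosidase (0.2 nM) with blue fluorogenic substrate (80 uM final) in citrate/phosphate pH 5.9 with 10mM sodium taurocholate, 0.01% tween-20; 40 min RT, NaOH/glycine stop; fluorescence Ex 365/Em 440; AC50 from a titration from 0.6 nM upwards.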

[2] = AP1 Signaling Pathway (AID 357; active means well fitted curve in either direction with a large enough effect, not every such curve was filed as active;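 further: ME-180 reporter cells stimulated with EGF at its EC50 level; on the % scale 0 is the no-effect control and ±100 the full control effect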); conditions: ME-180 AP-1-bla reporter, EGF-induced, beta-lactamase ratio, 5 h; at 7.69 µM (top of the series) unless noted
Outline: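 In this screen, ME-180 cells in Opti-MEM with 0.5% dialyzed FBS received EC50 EGF and compound titrations for 5 h. AP-1 reporter beta-lactamase was detected via CCF4 ratio, giving AC50 for positive and negative modulators.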

[3] = biological target: Cytochrome P450 1A2 (Homo sapiens) (UniProt P05177); assay: p450-cyp1a2 (AID 410; calls by dose curve; further: potency means the concentration at half of the fitted maximal effect;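 on activity change, negative = inhibition: -100% = full effect of reference inhibitor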); conditions: recombinant CYP1A2, luciferin-ME demethylation, luminescence; series mostly up to 57 µM
Sequence of Cytochrome P450 1A2 (Homo sapiens) (P05177 whole entry, looked up): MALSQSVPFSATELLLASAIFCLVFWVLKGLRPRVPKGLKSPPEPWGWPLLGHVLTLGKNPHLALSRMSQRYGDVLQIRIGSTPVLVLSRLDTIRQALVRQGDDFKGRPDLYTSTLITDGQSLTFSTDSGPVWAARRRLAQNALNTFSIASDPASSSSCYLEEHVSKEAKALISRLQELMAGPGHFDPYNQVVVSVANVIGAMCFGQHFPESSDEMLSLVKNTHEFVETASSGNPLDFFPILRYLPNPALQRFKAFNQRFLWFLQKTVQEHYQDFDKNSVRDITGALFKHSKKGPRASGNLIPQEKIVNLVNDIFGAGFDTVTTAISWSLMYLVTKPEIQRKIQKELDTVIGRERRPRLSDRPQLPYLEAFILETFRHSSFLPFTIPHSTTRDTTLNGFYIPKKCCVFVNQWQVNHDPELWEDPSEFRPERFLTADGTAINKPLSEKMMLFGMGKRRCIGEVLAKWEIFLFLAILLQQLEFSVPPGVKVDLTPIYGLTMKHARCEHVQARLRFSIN
Outline: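 Read-out is luminescence from luciferin produced by CYP1A2 demethylation of Luciferin-ME (100uM, at Km). Detection reagent stopped the 60 min NADPH-dependent reaction; signals were normalized to 57 uM furafylline.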

[4] = NFAT Signaling Pathway (AID 444; active means well fitted curve in either direction with a large enough effect, not every such curve was filed as active;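 further: carbachol stimulus at about its EC50 of 1 µM final; on the % scale 0 is the no-effect control and ±100 the full control effect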); conditions: Jurkat NFAT-bla M1, carbachol, beta-lactamase ratio, 5 h; at 7.69 µM (top of the series) unless noted
Outline: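 Read-out: CCF4 FRET ratio (460 nm/530 nm) after 1 h RT dye loading, used for %activity and AC50 from titration series. Cells: Jurkat NFAT-β-lactamase/M1 line, treated with compound plus 1 uM carbachol for 5 h, 37 °C.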

[5] = Stat Signaling Pathway (AID 446; active means well fitted curve in either direction with a large enough effect, not every such curve was filed as active;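 further: ME-180 cervical cancer cells given 40 pM IL-6 alongside compound; SIE-controlled beta-lactamase reporter measured as 460/530 nm FRET emission ratio; on the % scale 0 is the no-effect control and ±100 the full control effect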); conditions: ME-180 (cervical carcinoma) SIE beta-lactamase reporter, IL-6 stimulated, 5 h; at 7.69 µM (top of the series) unless noted
Outline: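 Emission at 460 and 530 nm (excitation 405 nm) reports SIE-controlled beta-lactamase in ME-180 cells. Cells received compound with 40 pM IL-6 for 5 hrs at 37 C; data scaled between 300 pM IL-6 and 125 nM JAK-inhibitor controls.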

[6] = biological target: Glucocorticoid receptor (Homo sapiens) (UniProt P04150); assay: GR-GFP Redistribution (AID 450;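 active means compounds whose dose series gives a full or clear partial fitted curve of increased nuclear translocation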; further: potency means the concentration at half of the fitted maximal effect); conditions: U2OS GR-GFP nuclear translocation, laser cytometry, 2 h
Sequence of Glucocorticoid receptor (Homo sapiens) (P04150 whole entry, looked up, the tested form may be a part): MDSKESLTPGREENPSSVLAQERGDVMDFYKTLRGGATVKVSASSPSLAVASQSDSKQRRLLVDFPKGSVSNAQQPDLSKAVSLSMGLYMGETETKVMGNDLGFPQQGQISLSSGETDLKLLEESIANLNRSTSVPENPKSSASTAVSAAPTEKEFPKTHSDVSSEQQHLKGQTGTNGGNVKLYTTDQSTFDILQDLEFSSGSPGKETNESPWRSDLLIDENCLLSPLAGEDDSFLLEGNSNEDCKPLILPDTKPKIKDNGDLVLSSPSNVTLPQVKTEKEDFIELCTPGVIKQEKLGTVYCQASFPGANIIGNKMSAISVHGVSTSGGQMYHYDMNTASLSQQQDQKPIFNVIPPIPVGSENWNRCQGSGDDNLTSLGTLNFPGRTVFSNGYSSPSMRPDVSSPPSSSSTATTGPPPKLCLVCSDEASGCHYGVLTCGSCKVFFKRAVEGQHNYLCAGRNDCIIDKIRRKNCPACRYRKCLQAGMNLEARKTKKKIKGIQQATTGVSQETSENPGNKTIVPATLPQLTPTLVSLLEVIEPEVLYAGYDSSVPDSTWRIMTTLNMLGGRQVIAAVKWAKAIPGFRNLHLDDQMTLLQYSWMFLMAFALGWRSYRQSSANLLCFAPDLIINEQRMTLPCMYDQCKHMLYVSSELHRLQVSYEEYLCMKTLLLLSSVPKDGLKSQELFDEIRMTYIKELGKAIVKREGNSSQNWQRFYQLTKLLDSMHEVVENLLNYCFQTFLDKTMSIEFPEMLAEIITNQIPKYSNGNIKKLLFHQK

[7] = biological target: Glucocorticoid receptor (Homo sapiens) (UniProt P04150); assay: GR-EFC Redistribution (AID 451; calls by dose curve; further: potency means the concentration at half of the fitted maximal effect); conditions: CHO-K1 GR-EFC translocation, beta-gal luminescence, 2 h
Outline: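 Translocation of GR-ED fusion to nuclear EA restores b-gal, read by luminescence after 1 h room-temperature detection. Engineered CHO-K1 biosensor cells, 1,000/well, exposed 2 h at 37 C to titrations up to 46 uM final.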

[8] = biological target: Mitogen-activated protein kinase 10 (Mus musculus) (UniProt Q61831); assay: JNK3 AlphaScreen Assay (AID 530; active means well fitted curve in either direction with a large enough effect, not every such curve was filed as active;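 further: kinase came from lysate of stimulated human HepG2 cells; signal reports phosphorylation of biotinylated GST-cJun 1-79 at Ser73 with 10 µM ATP; on the % scale 0 is the no-effect control and ±100 the full control effect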); conditions: JNK3 lysate, c-Jun phosphorylation; series mostly up to 57.1 µM
Outline: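 Kinase buffer: 20 mM Tris-HCl pH 7.6, 10 mM MgCl2, 1 mM DTT, 0.1 mM Na3VO4, 0.01% Tween-20; ATP 10 uM. Substrate biotin-GST-cJun(1-79), enzyme from activated HepG2 lysates. Detection by Ser73 phospho-antibody AlphaScreen.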

[9] = biological target: 3',5'-cyclic-AMP phosphodiesterase 4B (Homo sapiens) (UniProt Q07343); assay: qHTS Assay for Inhibitors of PDE-IV (AID 607; active means well fitted activation curve with a large enough effect in the main read-out, with a control signal flat, not every such curve was filed as active; further: % of control where 0% means no effect); conditions: HEK293 ACTOne CNG channel cells, membrane potential fluorescence; series mostly up to 22.9 µM
Sequence of 3',5'-cyclic-AMP phosphodiesterase 4B (Homo sapiens) (Q07343 whole entry, looked up): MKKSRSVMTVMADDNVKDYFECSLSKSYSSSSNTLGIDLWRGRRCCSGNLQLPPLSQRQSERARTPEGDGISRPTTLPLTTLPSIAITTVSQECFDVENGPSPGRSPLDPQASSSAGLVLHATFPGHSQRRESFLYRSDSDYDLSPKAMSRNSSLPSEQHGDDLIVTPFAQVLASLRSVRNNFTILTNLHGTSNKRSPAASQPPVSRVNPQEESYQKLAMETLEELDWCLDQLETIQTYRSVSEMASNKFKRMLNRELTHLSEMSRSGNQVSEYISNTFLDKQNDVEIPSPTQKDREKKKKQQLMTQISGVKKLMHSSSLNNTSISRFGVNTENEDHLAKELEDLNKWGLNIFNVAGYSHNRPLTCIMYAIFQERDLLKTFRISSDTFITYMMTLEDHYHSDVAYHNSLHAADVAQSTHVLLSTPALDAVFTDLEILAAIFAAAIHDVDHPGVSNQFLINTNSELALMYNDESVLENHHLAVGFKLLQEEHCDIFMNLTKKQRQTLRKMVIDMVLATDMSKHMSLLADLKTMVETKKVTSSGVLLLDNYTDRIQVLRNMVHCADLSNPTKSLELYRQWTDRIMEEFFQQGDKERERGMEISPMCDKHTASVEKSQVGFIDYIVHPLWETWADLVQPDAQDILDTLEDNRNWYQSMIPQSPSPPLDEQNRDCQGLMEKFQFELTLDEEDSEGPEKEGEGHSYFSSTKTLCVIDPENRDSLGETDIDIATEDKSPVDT
Outline: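 The readout is membrane depolarisation from a cAMP-sensing CNG channel, detected with a potential dye at ex 535/em 590. Cells were HEK293-derived (endogenous PDE-IV) at 1000 cells/well, titrated up to 22.9 uM final.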

[10] = qHTS Assay for Lipid Storage Modulators (AID 1519; calls by dose curve); conditions: Drosophila S3 cells, BODIPY lipid droplet/cell ratio, laser cytometry, cells loaded with oleic acid; for activity change, negative = inhibition: at 57.5 µM (top of the series)
Outline: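 Cells seeded at 5,000 per well were treated with compounds over a concentration series and loaded with oleic acid (400 uM, as added). Lipid droplet fluorescence (488 nm excitation, 500-530 nm channel) was read by laser-scanning cytometry and normalized to 20 uM Triacsin C.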

[11] = biological target: Dual specificity protein kinase CLK4 (Homo sapiens) (UniProt Q9HAZ1); assay: qHTS Assay for Inhibitors of CDC-like Kinase 4 (Kinase-Glo Assay) (AID 1770); conditions: recombinant Clk4, Kinase-Glo ATP depletion luminescence; series mostly up to 66.7 µM; further: nearly all actives have a fitted effect of over 65% in size; further: potency means the concentration at half of the fitted maximal effect
Sequence of Dual specificity protein kinase CLK4 (Homo sapiens) (Q9HAZ1 whole entry, looked up): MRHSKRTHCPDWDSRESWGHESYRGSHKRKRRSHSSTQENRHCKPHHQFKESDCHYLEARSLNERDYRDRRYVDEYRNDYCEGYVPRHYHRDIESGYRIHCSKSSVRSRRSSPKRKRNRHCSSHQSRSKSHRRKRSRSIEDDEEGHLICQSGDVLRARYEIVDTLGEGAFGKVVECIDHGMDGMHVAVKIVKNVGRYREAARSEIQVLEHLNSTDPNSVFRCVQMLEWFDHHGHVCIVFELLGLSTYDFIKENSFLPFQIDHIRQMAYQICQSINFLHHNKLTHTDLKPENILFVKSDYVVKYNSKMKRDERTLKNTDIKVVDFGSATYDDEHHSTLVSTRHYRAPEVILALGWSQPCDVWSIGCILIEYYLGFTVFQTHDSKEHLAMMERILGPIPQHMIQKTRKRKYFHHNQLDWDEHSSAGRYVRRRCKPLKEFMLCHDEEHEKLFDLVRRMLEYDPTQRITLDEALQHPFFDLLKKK
Outline: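 Clk4 25 nM, RS peptide 100 uM, ATP 1 uM, pH 7.5 Tris, 10 mM MgCl2, 2.5 mM DTT; 4.5 h RT; ATP depletion read by Kinase-Glo luminescence.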

[12] = biological target: Dual specificity protein kinase CLK4 (Homo sapiens) (UniProt Q9HAZ1); assay: qHTS Assay for Inhibitors of CDC-like Kinase 4 (ADP-Glo Assay) (AID 1771); conditions: recombinant CLK4, ADP-Glo luminescence; series mostly up to 80 µM; further: nearly all actives have a fitted effect of over 70% in size; further: potency means the concentration at half of the fitted maximal effect
Outline: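 In this ADP-Glo format, 1 uM ATP and 100 uM RS peptide served as substrates for 25 nM Clk4 in Mg2+/EGTA/DTT/Triton buffer; reactions ran 1 hr at room temperature before luminescent ADP quantification.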

[13] = biological target: Dual specificity protein kinase CLK4 (Homo sapiens) (UniProt Q9HAZ1); assay: qHTS Assay for Inhibitors of CDC-like Kinase 4 (ADP-FP Assay) (AID 1795); conditions: Transcreener ADP fluorescence polarization; series mostly up to 50 µM; further: nearly all actives have a fitted effect of over 60% in size; further: potency means the concentration at half of the fitted maximal effect
Outline: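 Kinase activity was followed as ADP output, converted from fluorescence polarization with a calibration curve. Reactions ran one hour at low ATP (1 uM) with RS peptide substrate.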

[14] = biological target: Ubiquitin carboxyl-terminal hydrolase 1 (Homo sapiens) (UniProt O94782); assay: Inhibitors of USP1/UAF1: Pilot qHTS (AID 504865); conditions: purified USP1/UAF1, Ub-rhodamine cleavage fluorescence; series mostly up to 54.9 µM;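 further: rhodamine fluorescence freed from ubiquitin-rhodamine substrate followed over time; top concentration of the series differs between compounds; on the % scale 0 is the no-effect control and ±100 the full control effect; nearly all actives have a fitted effect of over 35% in size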
Sequence of Ubiquitin carboxyl-terminal hydrolase 1 (Homo sapiens) (O94782 whole entry, looked up): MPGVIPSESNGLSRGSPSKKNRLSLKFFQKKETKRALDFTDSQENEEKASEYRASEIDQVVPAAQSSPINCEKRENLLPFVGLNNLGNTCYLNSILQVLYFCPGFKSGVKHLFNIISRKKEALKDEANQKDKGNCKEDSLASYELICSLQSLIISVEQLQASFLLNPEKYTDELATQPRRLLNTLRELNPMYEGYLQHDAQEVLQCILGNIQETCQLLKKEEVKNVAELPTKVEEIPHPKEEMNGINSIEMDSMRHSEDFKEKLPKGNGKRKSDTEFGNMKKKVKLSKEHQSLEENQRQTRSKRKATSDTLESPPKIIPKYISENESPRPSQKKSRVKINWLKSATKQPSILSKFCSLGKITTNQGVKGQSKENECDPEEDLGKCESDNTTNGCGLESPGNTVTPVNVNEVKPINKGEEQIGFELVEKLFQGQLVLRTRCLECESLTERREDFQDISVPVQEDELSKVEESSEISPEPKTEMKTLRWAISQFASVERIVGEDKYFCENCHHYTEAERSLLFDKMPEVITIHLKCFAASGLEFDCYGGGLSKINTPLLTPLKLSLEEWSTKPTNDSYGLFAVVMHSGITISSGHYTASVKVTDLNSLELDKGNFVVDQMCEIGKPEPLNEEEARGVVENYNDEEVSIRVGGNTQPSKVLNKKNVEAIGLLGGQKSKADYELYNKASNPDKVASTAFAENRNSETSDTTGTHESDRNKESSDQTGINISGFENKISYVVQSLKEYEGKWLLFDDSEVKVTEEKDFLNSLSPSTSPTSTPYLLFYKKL
Outline: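 Enzyme-free wells gave the negative control, while test wells held 1nM USP1/UAF1 preincubated with compound for 15 min at room temperature. Ub-Rho at 150nM final started the reaction, and fluorescence at 480/540 nm was recorded kinetically.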

[15] = Primary qHTS for small molecule stabilizers of the endoplasmic reticulum resident proteome: Secreted ER Calcium Modulated Protein (SERCaMP) assay (AID 1508630); conditions: SH-SY5Y GLuc-SERCaMP (Gaussia luciferase released on ER calcium loss) secretion, thapsigargin, luminescence; series mostly up to 38.4 µM; further: on the % scale 0 is the no-effect control and ±100 the full control effect
Outline: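 The SH-SY5Y reporter protocol was run at 3 concentrations up to 38.3 uM (primary) or 11 concentrations (follow-up): 16 h compound, 100 nM thapsigargin for 4 h, then extracellular luciferase luminescence.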

[16] = biological target: Cytochrome P450 3A4 (Homo sapiens) (UniProt P08684); assay: qHTS Assay for Activators of Cytochrome P450 3A4 (AID 885); conditions: recombinant CYP3A4, Luciferin-PPXE luminescence, 60 min; series mostly up to 57.1 µM; further: nearly all actives have a fitted effect of over 65% in size
Sequence of Cytochrome P450 3A4 (Homo sapiens) (P08684 whole entry, looked up): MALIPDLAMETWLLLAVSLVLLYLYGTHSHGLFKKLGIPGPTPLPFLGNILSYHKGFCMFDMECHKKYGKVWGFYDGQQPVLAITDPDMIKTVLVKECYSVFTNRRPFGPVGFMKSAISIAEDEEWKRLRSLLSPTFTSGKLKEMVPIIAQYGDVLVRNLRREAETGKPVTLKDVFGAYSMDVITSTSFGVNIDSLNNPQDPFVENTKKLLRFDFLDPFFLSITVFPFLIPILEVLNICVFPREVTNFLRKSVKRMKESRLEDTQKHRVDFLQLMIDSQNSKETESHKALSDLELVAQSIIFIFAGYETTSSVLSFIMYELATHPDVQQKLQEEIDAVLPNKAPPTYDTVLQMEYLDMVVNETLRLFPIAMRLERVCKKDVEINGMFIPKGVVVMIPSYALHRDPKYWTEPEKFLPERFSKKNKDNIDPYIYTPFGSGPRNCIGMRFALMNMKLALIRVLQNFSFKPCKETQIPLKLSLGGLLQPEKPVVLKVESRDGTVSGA
Outline: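 Activators are scored by enhanced luminescence from CYP3A4 conversion of luciferin-PPXE (25uM, equal to KM) to luciferin, after 60 min at RT with an NADPH-regenerating system.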

[17] = measured here: cell count channel max response
[18] = measured here: lipid channel max response

COc1ccc(-c2nc3cnc(N4CCOCC4)nc3n(C[C@H]3CCCO3)c2=O)cc1
inactive: Potency [1] > 11.4 µM | activity change, negative = inhibition [2] 8.17% | activity change, negative = inhibition [4] 15.8% | activity, negative = inhibition [5] 9.41% | Potency [6] > 9.22 µM | Potency [7] > 46 µM | outcome [8] | Potency [9] | activity change, negative = inhibition [10] 1.98% | Potency [11] | Potency [12] | Potency [13] | Potency [14] | Potency [15]
4.58%: max response [10, 17]
6.82%: max response [10, 18]
active: Potency [3] 5.01 µM

Cc1nc2cnc(N(C)C)nc2n(C2CC2)c1=O
inactive: Potency [1] > 11.4 µM | activity change, negative = inhibition [2] -20% | activity change, negative = inhibition [4] 4.63% | activity, negative = inhibition [5] -4.62% | Potency [6] > 9.22 µM | Potency [7] > 46 µM | outcome [8] | Potency [9] | activity change, negative = inhibition [10] 5.93% | Potency [11] | Potency [12] | Potency [13] | Potency [14] | Potency [15]
18.5%: max response [10, 18]
active: Potency [3] 3.98 µM
14.1%: max response [10, 17]

COCCn1c(=O)cnc2cnc(Oc3ccccc3)nc21
12.6%: max response [10, 18]
inactive: Potency [1] > 11.4 µM | activity change, negative = inhibition [2] -14.7% | activity change, negative = inhibition [4] -0.802% | activity, negative = inhibition [5] -13.1% | Potency [6] > 9.22 µM | Potency [7] > 46 µM | outcome [8] | Potency [9] | Potency [16] | activity change, negative = inhibition [10] 3.04% | Potency [11] | Potency [12] | Potency [13] | Potency [14] | Potency [15]
active: Potency [3] 15.8 µM
12%: max response [10, 17]

COCCn1c(=O)c(-c2ccc(F)cc2)nc2cnc(N3CCOCC3)nc21
15.7%: max response [10, 17]
16.8%: max response [10, 18]
active: Potency [3] 5.01 µM
inactive: Potency [1] > 11.4 µM | activity change, negative = inhibition [2] -9.35% | activity change, negative = inhibition [4] 16.8% | activity, negative = inhibition [5] -13.8% | Potency [6] > 9.22 µM | Potency [7] > 46 µM | outcome [8] | Potency [9] | activity change, negative = inhibition [10] 1.75% | Potency [11] | Potency [12] | Potency [13] | Potency [14] | Potency [15]

Cc1cnc(CNc2ccnc(-c3c(C)noc3C)n2)cn1
active: Potency [3] 12.6 µM
37.5%: max response [10, 18]
inactive: Potency [1] > 11.4 µM | activity change, negative = inhibition [2] 1.51% | activity change, negative = inhibition [4] 10.3% | activity, negative = inhibition [5] 1.5% | Potency [6] > 46 µM | Potency [7] > 46 µM | outcome [8] | Potency [9] | Potency [16] | activity change, negative = inhibition [10] 7.48% | Potency [11] | Potency [12] | Potency [13] | Potency [14] | Potency [15]
24.6%: max response [10, 17]

COc1cccc(-c2cncnc2NC2CCNCC2)c1
12.6%: max response [10, 17]
inactive: Potency [1] > 11.4 µM | activity change, negative = inhibition [2] -6.98% | Potency [3] | activity change, negative = inhibition [4] 9.29% | activity, negative = inhibition [5] 13.9% | Potency [6] > 46 µM | Potency [7] > 46 µM | outcome [8] | Potency [9] | activity change, negative = inhibition [10] 2.06% | Potency [11] | Potency [12] | Potency [13] | Potency [14] | Potency [15]
15.6%: max response [10, 18]

COc1ccc(Oc2ncc3nc(C)c(=O)n(-c4ccccc4)c3n2)cc1
17.1%: max response [10, 18]
inactive: Potency [1] > 11.4 µM | activity change, negative = inhibition [2] -15.8% | activity change, negative = inhibition [4] -10.3% | activity, negative = inhibition [5] -5.69% | Potency [6] > 9.22 µM | Potency [7] > 46 µM | outcome [8] | Potency [9] | Potency [16] | activity change, negative = inhibition [10] 6.06% | Potency [11] | Potency [12] | Potency [13] | Potency [14] | Potency [15]
active: Potency [3] 7.94 µM
10.7%: max response [10, 17]

N#Cc1cccc(-c2nc3cnc(Oc4cccc(Cl)c4)nc3n(C3CC3)c2=O)c1
8.29%: max response [10, 18]
active: Potency [3] 2.51 µM
11%: max response [10, 17]
inactive: Potency [1] > 11.4 µM | activity change, negative = inhibition [2] -1.53% | activity change, negative = inhibition [4] 12.5% | activity, negative = inhibition [5] -10.1% | Potency [6] > 9.22 µM | Potency [7] > 46 µM | outcome [8] | Potency [9] | activity change, negative = inhibition [10] -3.65% | Potency [11] | Potency [12] | Potency [13] | Potency [14] | Potency [15]

Cn1c(=O)c(-c2cc(F)cc(F)c2)nc2cnc(N3CCOCC3)nc21
active: Potency [3] 5.01 µM
16.8%: max response [10, 17]
inactive: Potency [1] > 11.4 µM | activity change, negative = inhibition [2] -11% | activity change, negative = inhibition [4] 14.4% | activity, negative = inhibition [5] -1.78% | Potency [6] > 9.22 µM | Potency [7] > 46 µM | outcome [8] | Potency [9] | activity change, negative = inhibition [10] 4.75% | Potency [11] | Potency [12] | Potency [13] | Potency [14] | Potency [15]
22.4%: max response [10, 18]

CCNc1ncc2ncc(=O)n(C3CC3)c2n1
13.9%: max response [10, 18]
inactive: Potency [1] > 11.4 µM | activity change, negative = inhibition [2] -20.4% | activity change, negative = inhibition [4] -6.86% | activity, negative = inhibition [5] -6.01% | Potency [6] > 9.22 µM | Potency [7] > 46 µM | outcome [8] | activity change, negative = inhibition [10] 3.55% | Potency [14] | Potency [15]
13.3%: max response [10, 17]
active: Potency [3] 3.16 µM | Potency [11] 14.1 µM | Potency [12] 11.2 µM | Potency [13] 12.6 µM

CNc1cc(-c2ccccc2CN(C)C)ncn1
8.03%: max response [10, 18]
inactive: Potency [1] > 11.4 µM | activity change, negative = inhibition [2] 6.89% | activity change, negative = inhibition [4] -0.773% | activity, negative = inhibition [5] -3.02% | Potency [6] > 46 µM | Potency [7] > 46 µM | outcome [8] | Potency [9] | activity change, negative = inhibition [10] 2.26% | Potency [11] | Potency [12] | Potency [13] | Potency [14] | Potency [15]
active: Potency [3] 31.6 µM
7.6%: max response [10, 17]
